Compound activity deposited in PubChem BioAssay by National Center for Advancing Translational Sciences (NCATS).
NPC1 promoter act: qHTS Assay for NPC1 Promoter Activators; Huh7 NPC1 promoter luciferase reporter, 24 h; AID 485313, 2010; Potency, µM (highest dose often 9.22 µM), inactives show top-dose activation, most hits filed as activators; 320,000 compounds, 2.4% hits; note: % of control where 0% means no effect; nearly all actives have a fitted effect of over 60% in size
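Luminescence from an NPC1 promoter-driven luciferase reporter in stably transfected Huh7 cells was measured after 24 h compound treatment at 37 °C, followed by 10 min ambient incubation with luciferase detection reagent.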
ELG1 DNA repair: qHTS screen for small molecules that inhibit ELG1-dependent DNA repair in human embryonic kidney (HEK293T) cells expressing luciferase-tagged ELG1. Potency, µM (doses to about 46.1 µM), for inactives: at the highest dose activity change, negative = inhibition, hits mostly inhibitors. HEK293T ELG1-luciferase reporter, luminescence, 16 h; DNA damage induced by 5-fluorouridine. 330,000 compounds, 2.3% hits; note: % is set by controls: 0 for no effect and ±100 for the full control effect; nearly all actives have a fitted effect of over 55% in size
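Reporter activity after DNA damage by 5-fluorouridine is monitored. Compound-treated cells incubate 16 hr at 37 °C, then ONE-Glo is added for 30 min before luminescence reading.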
ELG1 genotoxic: qHTS screen for small molecules that induce genotoxicity in human embryonic kidney (HEK293T) cells expressing luciferase-tagged ELG1; 330,000 compounds, 1.3% hits; HEK293T ELG1-luciferase reporter, luminescence, 16 h; Potency, µM (highest dose often 46 µM), for the others: at the highest dose activity change, positive = activation, hits mostly activators; note: % of control where 0% means no effect; nearly all actives have a fitted effect of over 60% in size
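Screening used a luciferase reporter fused to human ELG1 in HEK293T cells. Luminescence was read on a CCD plate imager after 16 hr exposure and 30 min ONE-Glo incubation.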
Rab9 promoter act: qHTS Assay for Rab9 Promoter Activators; Huh7 Rab9 promoter-luciferase reporter, luminescence, 24 h; Potency, µM (highest dose often 9.22 µM), for the others: at the highest dose activation, negative = inhibition, actives largely listed as activators; 320,000 compounds, 2.8% hits; note: % of control where 0% means no effect; nearly all actives have a fitted effect of over 60% in size
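Rab9 promoter-driven luciferase in stably transfected Huh7 cells; 1500 cells/well rested 2 h, exposed to compound in DMSO for 24 h at 37 °C, 5% CO2. Luminescence read 10 min after adding luciferase reagent at ambient temperature.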
SMN2 splice up: qHTS Assay for Enhancers of SMN2 Splice Variant Expression; 210,000 compounds, 2.8% hits; AID 1458, 2008; Potency, µM (doses to about 46.1 µM), inactives show at the top dose activity change, positive = activation, hits mostly activators; HEK293 SMN2-luciferase splicing reporter, luminescence, 30-36 h; note: % of control where 0% means no effect; nearly all actives have a fitted effect of over 55% in size
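HEK293 cells carry an SMN2 minigene-luciferase reporter in which exon 7 inclusion puts luciferase in frame. Cells were seeded at 2000 cells/well, attached for 10-12 hours, then exposed to compounds for 30-36 hours at 37C before ONE-Glo luminescence.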
FLuc modulator: qHTS profiling assay for firefly luciferase inhibitor/activator using purifed enzyme and Km concentrations of substrates (counterscreen for miR-21 project). purified FLuc, Km substrates, luminescence inhibition. 360,000 compounds, 6.9% hits. Potency, µM (doses to about 57.5 µM), without a hit: top-dose activity change, negative = inhibition, hits mostly inhibitors. Luciferin 4-monooxygenase (Photinus pyralis), P08659;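 note: plate controls were vehicle for no effect and reference inhibitor for full effect; nearly all actives have a fitted effect of over 55% in size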
Target sequence (P08659 whole entry, looked up): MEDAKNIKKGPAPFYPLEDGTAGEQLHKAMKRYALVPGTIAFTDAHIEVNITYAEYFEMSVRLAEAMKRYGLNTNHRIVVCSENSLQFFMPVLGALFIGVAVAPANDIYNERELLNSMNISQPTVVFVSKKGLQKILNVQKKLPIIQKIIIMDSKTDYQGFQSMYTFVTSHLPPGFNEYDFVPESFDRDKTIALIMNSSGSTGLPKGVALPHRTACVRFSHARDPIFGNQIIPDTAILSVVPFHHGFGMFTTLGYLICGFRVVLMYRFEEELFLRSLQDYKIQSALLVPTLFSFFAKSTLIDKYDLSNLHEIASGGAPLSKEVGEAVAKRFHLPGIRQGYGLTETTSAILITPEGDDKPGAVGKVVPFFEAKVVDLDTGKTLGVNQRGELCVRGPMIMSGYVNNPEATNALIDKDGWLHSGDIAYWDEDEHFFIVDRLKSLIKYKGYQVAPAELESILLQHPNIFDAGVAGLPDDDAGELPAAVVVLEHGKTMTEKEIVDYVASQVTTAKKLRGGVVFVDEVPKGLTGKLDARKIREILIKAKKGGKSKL
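Biochemical qHTS of compounds, final roughly 60 µM downward over six points, against 10 nM purified firefly luciferase using Km concentrations of substrates (10 uM D-luciferin, 10 uM ATP) in Tris acetate pH 7.5 buffer; luminescence output.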
Active calls of the source: *; ? = inconclusive; . = not tested or not shown; [ ] = remark or other dose. Only some compounds are listed: those with a hit (about 9.4% of all), similar ones and a draw of the others. Calls come from the whole dose curve; as a rule, active = well fitted curve in the direction sought with a large enough effect; inconclusive = small, poorly fitted or top-dose-only effect, or another doubt; inactive = no such curve, though single readings can be large; an effect the other way counts as inactive or inconclusive. Potency is the fitted concentration of half-maximal effect.

SMILES | NPC1 promoter act | ELG1 DNA repair | ELG1 genotoxic | Rab9 promoter act | SMN2 splice up | FLuc modulator
C/C(=N\NC(=O)c1ccncc1)c1cccc(NC(=O)c2ccc(C(C)(C)C)cc2)c1 | 1.4µM* | ? | -21% | 2µM* | . | 0.12µM*
O=C(NCCN1CCOCC1)c1cc(-c2ccc(Cl)c(Cl)c2)on1 | -4% | 16% | 0% | 2% | . | -1%
COc1ccc(-n2ccnc(NCCc3ccc(S(N)(=O)=O)cc3)c2=O)cc1 | . | . | . | . | . | -6%
CCCn1nnc(NC(=O)c2ccc(-c3cccc(Cl)c3)o2)n1 | 29% | ? | 11% | ? | 7% | 17µM*
Cc1csc(NC(=O)c2cncc(Br)c2)n1 | 2.8µM* | ? | ? | 1.1µM* | 13µM* | 9.5µM*
O=C(Nc1ccc2oc(-c3ccncc3)nc2c1)c1ccc2c(c1)OCO2 | -2% | -2% | 2% | -7% | . | ?
c1ccc(-c2nc3ccccc3[nH]2)nc1 | 4µM* | ? | ? | 2.8µM* | 3.2µM* | 12µM*
O=C(NC1CCCC1)C(c1cccs1)N(C(=O)c1csnn1)c1ccccc1F (configuration not stated) | -44% | -2% | -4% | 0% | . | 5%
Clc1ccc2oc(-c3ccccn3)nc2c1 | 2.5µM* | ? | ? | 3.2µM* | 16µM* | -21%[2.3 µM]
O=C(CSc1nc2cc(Cl)ccc2o1)N1CCOCC1 | 3% | 16% | 4% | 1% | 20% | -5%
Cc1cccc(C(=O)CC(=O)c2cc(Cl)ccc2O)c1 | -2% | 5% | -7% | -2% | -98% | -12%
CCCCC(=NCCc1c(C)[nH]c2ccc(OC)cc12)C1=C(O)CC(c2ccccc2)CC1=O (configuration not stated) | -28% | 10µM* | 3% | -18% | -50% | 1%
CCSc1nnc(NC(=O)c2ccccc2C)s1 | ? | ? | ? | 2.5µM* | 10µM* | 24µM*
Cc1ccc(-c2nc(C#N)c(N3CCCCC3)o2)cc1 | ? | 8% | -3% | ? | -5% | ?
COc1cccc(OCc2cc(C(=O)N(C)Cc3nc4ccccc4[nH]3)no2)c1 | 3.2µM* | ? | ? | ? | . | 11µM*
CCOc1ccccc1NC(=O)c1ccc(F)c(S(=O)(=O)N2CCC3(CC2)OCCO3)c1 | -6% | 21µM* | -3% | 0% | -8% | 0%
CC1(C)CC(N2CCN(Cc3ccccc3)CC2)=CC(=[N+]2CCCCC2)C1 | -31% | 0.73µM* | -6% | -40% | . | 0%
COc1ccc(C(=O)COC(=O)C(CCCCN2C(=O)C3C4C=CC(C4)C3C2=O)N2C(=O)C3C4C=CC(C4)C3C2=O)cc1 (configuration not stated) | -7% | 5.8µM* | -4% | -3% | -54% | -1%
CC1CCCC(C)N1CCCNC(=O)c1ccc2nc(N3CCCCC3)sc2c1 (configuration not stated) | 3.2µM* | ? | 11% | ? | . | -11%
Cc1ccccc1OCC(=O)N(Cc1ccc(C(C)C)cc1)C1CCS(=O)(=O)C1 (configuration not stated) | . | . | . | . | -15% | -6%
Cc1ccc(NN=C2c3ccccc3-c3ccccc32)cc1 | ? | ? | ? | ? | 27% | 15µM*
Cc1ccc(NC(=O)Cc2noc3ccccc23)nc1 | 15% | ? | 5% | -3% | 25% | ?
O=C(c1cc2ccccc2oc1=O)N(Cc1ccc(F)cc1)C1CCS(=O)(=O)C1 (configuration not stated) | ? | ? | ? | 3.2µM* | . | 19µM*
Cc1sc(NC(=O)CSC2=NCCS2)nc1-c1ccccc1 | 1% | ? | -5% | 0% | -21% | -15%
Cc1cccc(NC(=O)Cc2noc3ccccc23)c1C | 1% | ? | 5% | 12% | 17% | -15%
SMILES | NPC1 promoter act | ELG1 DNA repair | ELG1 genotoxic | Rab9 promoter act | SMN2 splice up | FLuc modulator
Cc1ccc(C)c(N2CCN(C(=O)C3CCCN(c4ncnc5c4nc4n5CCCCC4)C3)CC2)c1 (configuration not stated) | -7% | 13µM* | -14% | -1% | . | 4%
Cc1ccc(C(=O)CNc2cccc(Cl)c2)cc1 | 10% | ? | ? | ? | 3% | 2.7µM*
O=C(Nc1cc(Cl)ccc1N1CCOCC1)c1ccc2c(c1)OCCO2 | 0% | ? | -1% | -6% | -11% | ?
Cc1ccc(NS(=O)(=O)c2ccc(Cl)c(NC(=S)NC(=O)C3CCCCC3)c2)cc1Cl | -6% | -21% | -10% | -3% | -1% | 0%
COc1ccc(CN(C)C(=O)/C=C/c2ccc(S(=O)(=O)N3CCOCC3)cc2)cc1F | -6% | 23µM* | 2% | -20% | . | -1%
CCOc1ccccc1NC(=O)Cn1c(=O)n(-c2ccc(Cl)cc2)c(=O)c2oc3ccccc3c21 | . | . | . | . | . | -5%
COc1ccc(C(=O)N2CCC[C@@]3(CCN(c4ncccn4)C3)C2)cc1 | . | . | . | . | 6% | .
Cc1cc(Cn2nc(C(=O)NCC3CC3)cc2-c2ccccc2)on1 | 1% | ? | 0% | -1% | . | 7%
CC(C)Oc1ccc(CNC(=O)c2ccc(NC(=O)N3CCSc4ncccc43)cc2)cc1 | . | . | . | . | . | -5%
O=C(CCSCc1cccc(Cl)c1)NCc1ccccc1Cl | . | . | . | . | . | -17%
Cc1noc(NC(=O)Nc2ccccc2F)c1C#N | . | . | . | . | -13%[9.22 µM] | .
O=C(O)c1cc(-c2ccccc2)on1 | -3% | 2% | 0% | 2% | 0% | 0%
O=C(c1cccs1)c1coc2ccc(O)cc12 | -1% | ? | ? | 16% | -7% | ?
CC(=O)NC1=C(Nc2ccc(N(C)C)cc2)C(=O)c2ccccc2C1=O | 26% | ? | 7% | ? | . | 12µM*
CC(=O)c1ccc(OCc2cc(C(=O)N(C)Cc3ncc(C)[nH]3)no2)cc1 | -3% | 29% | 7% | -2% | . | 0%
CSc1ccc(CCNC(=O)CCc2c(C)nc3c4cccnc4nn3c2C)cc1 | . | . | . | . | -20% | -2%
O=C(C1CCN(S(=O)(=O)c2cccc3cccnc23)CC1)N1CCN(c2ccc(Cl)cc2)CC1 | -7% | 18µM* | -17% | -26% | -84% | 1%
Cc1nc(-c2ccccc2)sc1-c1ccn[nH]1 | 1.4µM* | ? | 2.6µM* | 2.8µM* | 7.9µM* | 1.5µM*
